# Records with an inconclusive call do not appear. Calls of active or inactive are those of the source. Calls follow the shape of the dose curve; as a rule, active = well fitted inhibition curve with a large enough effect; inconclusive = small, poorly fitted or top-dose-only effect; inactive = flat fitted curve, though single readings scatter.
# Biological target: Galactokinase (Homo sapiens) (UniProt P51570)
# Test: qHTS for Inhibitors of Human Galactokinase (GALK): SAR round 3
# Conditions: ADP detection luminescence, 1 h; series mostly up to 57.5 µM; activity change, negative = inhibition: at the top concentration
# Procedure, shortened: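 Cherry-picked actives were retested in quantitative dose format against 5 nM human galactokinase, using 100 µM galactose and 35 µM ATP at pH 8.0 (HEPES, MgCl2, NaCl). After 1 h at room temperature, product was quantified by luminescence.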
# Sequence of Galactokinase (Homo sapiens) (P51570 whole entry, looked up): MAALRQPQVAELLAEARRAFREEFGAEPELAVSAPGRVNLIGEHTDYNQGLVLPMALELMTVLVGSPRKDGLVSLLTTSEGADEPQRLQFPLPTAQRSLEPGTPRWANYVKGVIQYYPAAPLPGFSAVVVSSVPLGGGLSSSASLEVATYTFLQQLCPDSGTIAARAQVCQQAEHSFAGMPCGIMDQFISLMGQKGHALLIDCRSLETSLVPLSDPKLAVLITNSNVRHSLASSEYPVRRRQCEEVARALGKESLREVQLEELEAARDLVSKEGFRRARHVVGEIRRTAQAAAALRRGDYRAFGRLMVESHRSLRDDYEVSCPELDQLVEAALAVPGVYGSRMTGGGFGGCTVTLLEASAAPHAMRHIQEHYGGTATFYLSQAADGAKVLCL
Compound,"activity change, negative = inhibition",Potency
COc1cccc2nc(Nc3nc4ccccc4o3)nc(-c3ccccc3Cl)c12,-7.85% (inactive),
COc1ccccc1NC(=O)C1=C(C)NC(Nc2nc3ccccc3o2)=NC1c1ccccc1Br (centres undefined),-19.2% (inactive),
O=C1CCCC2CC(Nc3nc4ccccc4o3)CC(c3ccccc3)C12 (centres undefined),-0.0792% (inactive),
CC1=C(C(=O)Nc2noc3ccccc23)C2(CCCC2)N=C(Nc2nc3ccccc3o2)N1,2.5% (inactive),
O=c1cc(CN2CCCN(c3ccc(C(F)(F)F)cn3)CC2)nc2ccccn12,-2.21% (inactive),
Cc1cccc(C2N=C(Nc3nc4ccccc4o3)NC3=C2C(=O)CCC3)c1 (centres undefined),-18% (inactive),
O=C1CCCC2=C1C(c1ccccc1I)N=C(Nc1nc3ccccc3o1)N2 (centres undefined),,6.11 µM (active)
O=C1CCCC2=C1C1(CCCC1)N=C(Nc1nc3cc4ccccc4cc3o1)N2,1.6% (inactive),
O=C1CCCC2=C1C(c1[nH]ncc1Cl)NC(=NCc1cccnc1)N2 (centres undefined),-7.25% (inactive),
O=C1CCCC2=C1C(c1ccncc1Cl)N=C(Nc1nc3ccccc3o1)N2 (centres undefined),,19.3 µM (active)
O=C1CCCC2=C1C(c1[nH]ncc1Cl)NC(=NCc1ccccc1)N2 (centres undefined),1.45% (inactive),
O=C1CCCC2=C1C(c1[nH]ncc1Cl)N=C(Nc1nc3c(Br)cccc3o1)N2 (centres undefined),-4.45% (inactive),
O=C(Nc1ncc([S+](=O)([O-])N2CCOCC2)s1)c1cccc(Br)c1,-2.8% (inactive),
CCc1ccc2oc(=O)cc(CN3CCN(c4ccccc4F)CC3)c2c1,4.45% (inactive),
COc1ccc(C2N=C(Nc3nc4ccccc4o3)NC3=C2C(=O)CCC3)cc1 (centres undefined),-7.29% (inactive),
O=C1CCCC2=C1C(c1cccnc1Br)N=C(Nc1nc3ccccc3o1)N2 (centres undefined),-21.8% (inactive),
O=C1CCCC2=C1C(c1[nH]ncc1Cl)N=C(Nc1nc3cc(F)ccc3o1)N2 (centres undefined),0.642% (inactive),
CN1C(=O)NC(c2ccccc2Cl)C2=C1CCCC2=O (centres undefined),-7.27% (inactive),
Cc1nc(CN=C2NC3=C(C(=O)CCC3)C(c3[nH]ncc3Cl)N2)cs1 (centres undefined),-0.394% (inactive),
O=C1CCCC2=C1C(c1[nH]ncc1Cl)N=C(Nc1nc3ccccc3s1)N2 (centres undefined),-4.86% (inactive),

Compound,"activity change, negative = inhibition",Potency
COC(=O)c1ccccc1NC(=O)c1ccccc1OC(F)F,0.981% (inactive),
O=C1CCCC2=C1C(c1[nH]ncc1Cl)N=C(c1nc3ccccc3o1)N2 (centres undefined),1.55% (inactive),
CC(C)CN1CC2=C(C1=O)C(c1ccccc1Cl)N=C(Nc1nc3ccccc3o1)N2 (centres undefined),-8.14% (inactive),
N#CC1=C(Nc2nc3ccccc3o2)OC2=C(C(=O)CCC2)C1c1[nH]ncc1Cl (centres undefined),1.8% (inactive),
O=C1CCCC2=C1C1(CCCC1)N=C(Nc1nc3ccccc3n1Cc1ccccc1)N2,6.14% (inactive),
O=C1CC(c2ccccc2)CC2=C1C1(CCCCC1)N=C(Nc1nc3ccccc3o1)N2 (centres undefined),3.27% (inactive),
O=C(Nc1nnc(S(=O)(=O)N2CCOCC2)s1)c1cccc(Br)c1,-11.9% (inactive),
O=C1CCCC2=C1C(c1cccc(F)c1)N=C(Nc1nc3ccccc3o1)N2 (centres undefined),-24.3% (inactive),
O=C1CCCC2=C1C(c1[nH]ncc1Cl)NC(=NCc1ccncc1)N2 (centres undefined),-0.0488% (inactive),
O=C1CCCC2=C1C(c1[nH]ncc1Cl)NC(=NCc1cccs1)N2 (centres undefined),0.544% (inactive),
O=C1CCCC2=C1C(c1ncccc1Br)N=C(Nc1nc3ccccc3o1)N2 (centres undefined),-27.8% (inactive),
CC1=C(C(=O)Nc2noc3ccccc23)C(c2nn(C)cc2Cl)N=C(Nc2nc3ccccc3o2)N1 (centres undefined),2.33% (inactive),
CC1=C(C(=O)Nc2nc3ccccc3s2)C(c2nn(C)cc2Cl)N=C(Nc2nc3ccccc3o2)N1 (centres undefined),-5.31% (inactive),
CC1=C(C(=O)N(C)c2ccccc2C)C(c2ccccc2Br)N=C(Nc2nc3ccccc3o2)N1 (centres undefined),-20.2% (inactive),
Cc1cccc2oc(NC3=NC(c4[nH]ncc4Cl)C4=C(CCCC4=O)N3)nc12 (centres undefined),,inactive
O=C1CCCC2=C1C(c1[nH]ncc1Cl)N=C(Nc1nccs1)N2 (centres undefined),2% (inactive),
O=C1CCCC2N=C(Nc3nc4ccccc4o3)CC(c3ccccc3Cl)C12 (centres undefined),3.86% (inactive),
O=C1CCCC2=C1C1(CCCC1)N=C(Nc1nc3ccccc3o1)N2,-28.9% (inactive),
CNC(=O)C1=C(C)NC(Nc2nc3ccccc3o2)=NC12CCCC2,-15.1% (inactive),

# Reference: PubChem BioAssay AID720664 (National Center for Advancing Translational Sciences (NCATS), 2013)
